Experimental findings from PubChem BioAssay AID624167 (Sanford-Burnham Center for Chemical Genomics, 2012) are described below.

The nature of the assay: Peg3 promoter luciferase inhibitors, potency, dose response, cell-based, HeLa, CREF/GAPDH counter-screen panel (AID 624167). The note with it: CREF/GAPDH counter-screens; run 2, dose range 1, at 100 µM (top of the series). For orientation: A counterscreen serves to expose hits that act by an unwanted route or on another target.
The term inhibition denotes the relative decrease from the control value, in per cent. Read a low inhibition as a weak effect. As for `O=C(CSC1c2ccccc2-c2ccccc21)N/N=C/c1ccccc1O`, the inhibition amounted to 53.7%.

Take `CCC(c1nnnn1-c1ccc2c(c1)OCCO2)N1CCC(n2c(=O)[nH]c3ccccc32)CC1` (stereo not drawn): the inhibition was 100%.

With `COC(COC(N)=O)C1=C(N2CC2)C(=O)C(C)=C(N2CC2)C1=O` (stereo not drawn), the inhibition amounted to 89%. As to `CC(=O)OC1(C)CC(C)C(=O)C(C(O)CC2CC(=O)NC(=O)C2)C1` (stereo not drawn), the inhibition was determined as 95.8%. `C=Cc1cc(OC)c2c(c1)c(=O)oc1c2cc(OC)c2c(O)ccc(C3OC(C)C(O)C(C)(O)C3O)c21` (stereo not drawn): the inhibition was found to be 40.5%. As for `CC1=CC2/C=C(\C)CCC(O)C(O)/C=C/C(=O)C23C(=O)NC(CC(C)C)C3C1C` (stereo not drawn), the figure is 100%; as for `COc1cc2nc(CN3CC=C(c4ccccc4)CC3)[nH]c(=O)c2cc1OC`, 59.5%. `CC(=O)OC1CC[C@]2(C#N)[C@H]3CC[C@]4(C)[C@H](C5C=CC(=O)O5)CCC4(O)C3CCC2(O)C1` (stereo partly drawn): the inhibition came to 83.6%.
